Rows were chosen to be rich in hits. Some 4.6% of all compounds tested hit in one or more screens of this group.
tim10-1 inh = tim10-1 yeast growth inhibition | S. cerevisiae tim10-1 ts strain growth, BacTiter-Glo, 24 h | 330,000 tested, 2.2% active | AID 463190 | inhibition, % at 20 µM;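 active = inhibition of at least 40%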;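 note: mutant grown at 25 °C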
TIM10 inh = TIM10 yeast growth inhibition. inhibition, % at 10 µM. AID 463195. S. cerevisiae TIM10 strain growth, BacTiter-Glo luminescence, 24 h. 330,000 tested, 1.4% active;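 active = inhibition of 40% or more at the single tested concentration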;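 note: wild-type TIM10 isogenic control strain grown at permissive 25 °C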
SKKanGAS inh = blocks kanamycin growth of S. pyogenes SKKanGAS strain; BacTiter-Glo, 6 h; inhibition, % at 7.5 µM; 300,000 tested, 1.3% active; AID 1662;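 active = mean replicate score, as percent of positive control median, at least 50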;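 note: strain carries kanamycin resistance gene driven by streptokinase promoter and grows in 40 µg/ml kanamycin; loss of luminescence reflects streptokinase promoter inhibition or plain growth inhibition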
NLRP3 yeast inh = blocks the NALP3 inflammasome reconstituted in yeast | 330,000 tested, 0.39% active | Yeast reconstituted NLRP3/ASC/caspase-1, beta-gal luminescence, 24 h | inhibition, % at 10 µM;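 active = inhibition of 50% or more; inactive = inhibition below 50%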
PfHsp90 yeast 2 = inhibits growth of yeast expressing Plasmodium falciparum Hsp90; S. cerevisiae expressing PfHsp90, BacTiter-Glo ATP, 48 h; yeast lacking PDR1 and PDR3 efflux regulators; inhibition, % at 9.4 µM; 310,000 tested, 0.32% active;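 active = every replicate shows inhibition above about 80%, whatever the replicate mean, limit read from the data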
tim23-1 inh = inhibits growth of tim23-1 mutant yeast; S. cerevisiae tim23-1 growth, BacTiter-Glo luminescence, 24 h; inhibition, % at 20 µM; 330,000 tested, 1.3% active;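 active = growth inhibition of the mutant yeast at or above 50%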;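 note: temperature-sensitive mutant grown at 25 °C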
tim10-1 confirm = confirmation of tim10-1 mutant yeast growth inhibitors; S. cerevisiae tim10-1 ts strain growth, BacTiter-Glo, 24 h; inhibition, % at 20 µM; AID 463213; 7,400 tested, 56% active; shares compounds with tim10-1 inh;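 active = inhibition of yeast growth at or above a set limit in either of two repeat tests at 20 µM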;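 note: tim10-1 mutant grown at permissive 25 °C to find synthetic lethal compounds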
tim10 confirm = confirmation of TIM10 yeast growth inhibitors; shares compounds with TIM10 inh; S. cerevisiae tim10 strain growth, BacTiter-Glo luminescence, 24 h; AID 463215; 4,600 tested, 63% active; inhibition, % at 10 µM;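 active = inhibition of yeast growth at or above a set limit in either of two replicates at 10 µM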; note: this counterscreen used the strain with wild-type TIM10
Each line names hits and unclear results; the compound was inactive in the other large screens (follow-up assays come after a bar, where shown).

COc1ccc(C(=O)n2nnc3ccccc32)cc1Br	tim10-1 inh 52.0, TIM10 inh 40.2 | tim10-1 confirm inactive | tim10 confirm inactive
CCCCN(C)CCNC(=O)c1cc2cc3ccc(OC)cc3nc2o1	tim10-1 inh 49, TIM10 inh 57 | tim10-1 confirm 29 | tim10 confirm 46
Cc1ccc(-c2nc3c(=O)n(C)c4ccccc4c3o2)cc1	tim10-1 inh 52, TIM10 inh 58 (no result: PfHsp90 yeast 2) | tim10-1 confirm 31 | tim10 confirm 64
CCn1cc(C(=O)O)c(=O)c2cc(F)c(N3CCN(C(=S)NC(=O)c4ccccc4)CC3)cc21	none
Cc1ccsc1/C=N/NC(=S)NCCc1ccccc1	tim10-1 inh 54.0, TIM10 inh 40.8 | tim10-1 confirm inactive | tim10 confirm 43.5
Clc1ccc(CN2CCN(c3ncnc4scc(-c5cccs5)c34)CC2)cc1	tim10-1 inh 44, TIM10 inh 44 | tim10-1 confirm 38 | tim10 confirm 32
Nc1c(Cl)nc(-c2ccccc2)nc1Cl	none
Cc1cc(OCC(=O)N2CCOCC2)ccc1NC(=O)c1ccccc1C	none
Cn1c(N)c(S(=O)(=O)NCc2ccc(F)cc2)c(=O)n(C)c1=O	none
S=C(NNc1cccc(Cl)c1)NC1CCCCC1	tim10-1 inh 48.8, TIM10 inh 60.8 | tim10-1 confirm 40.8 | tim10 confirm 54.9
Cc1nc(Nc2ccccc2)sc1-c1ccccc1	tim10-1 inh 53.9, TIM10 inh 62.7 | tim10-1 confirm 53.5 | tim10 confirm inactive
C#CCOCCOCCOCCNc1nc(N2CCN(C(=O)CCCCCCCCCCNC(=O)[C@H]([C@@H](C)CC)n3cc(CCCCCN)nn3)CC2)nc(N2CCN(C(=O)CCCCCCCCCCNC(=O)[C@H]([C@@H](C)CC)n3cc(CCCCN=C(N)N)nn3)CC2)n1	none (no result: SKKanGAS inh)
CC1CCCN(c2nc(NCc3ccco3)nc(N)c2[N+](=O)[O-])C1 (stereo not drawn)	none
CCOC(=O)[C@@H]1[C@H]2COc3cc(OC)ccc3[C@H]2N2C(=O)N(c3cccc(F)c3)C(=O)[C@@]12C	none (no result: SKKanGAS inh)
O=C1CCC(/C=C/c2ccccc2)=NN1Cc1ccccc1Cl	none (no result: PfHsp90 yeast 2)
Cc1ccnc(N2CCC(C(=O)Nc3cccc(C(F)(F)F)c3)CC2)n1	tim10-1 inh 52.3, TIM10 inh 41.8 | tim10-1 confirm 47.9 | tim10 confirm 30.0
CCN(CC)C(=S)SC1CCCCN(C(=O)c2ccccc2)C1=O (stereo not drawn)	none | tim10 confirm inactive
Cc1cccc(C(=O)Nc2ccc(C(=O)Nc3ccc(O)cc3)cc2)c1	none
O=C(Nc1ccc(S(=O)(=O)N2CCOCC2)cc1)c1ccc([N+](=O)[O-])o1	none
Cc1ccc(C(=O)Nc2ccc(S(=O)(=O)N3CCc4ccccc43)cc2)o1	tim10-1 inh 49, TIM10 inh 52 | tim10-1 confirm 33 | tim10 confirm 43
COc1ccc(C(=O)n2c(SC)nc3cc4c(cc32)OCCO4)cc1	tim10-1 inh 43.4, TIM10 inh 47.4 | tim10-1 confirm 37.5 | tim10 confirm inactive
O=C(C[n+]1cn(C(F)F)c2ccccc21)c1ccc(OC(F)F)cc1	tim10-1 inh 56, TIM10 inh 53 | tim10-1 confirm 47 | tim10 confirm 39
CCCn1c(/C=C/c2ccccc2)nc2ccccc21	tim10-1 inh 42.2, TIM10 inh 42.0 | tim10-1 confirm inactive | tim10 confirm inactive
O=C(Nc1nc(-c2ccccc2)cs1)c1ccc(Br)o1	tim10-1 inh 41, TIM10 inh 41 | tim10-1 confirm 48 | tim10 confirm 50
COc1ccccc1N(CC(=O)NCc1ccco1)C(=O)CCC(=O)Nc1ccccn1	none
O=C(c1cc2ccccc2oc1=O)N(Cc1ccccc1F)C1CCS(=O)(=O)C1 (stereo not drawn)	none
O=S(=O)(c1ccccc1)N1CCC(O)(CSc2ccc(Cl)cc2)CC1	tim10-1 inh 44, TIM10 inh 43 | tim10-1 confirm 37 | tim10 confirm inactive
Cc1[nH]n(-c2ccccc2)c(=O)c1C(=O)c1ccccc1	none
CC(C)n1nnnc1SCC(=O)N1N=C(c2cccs2)CC1c1cccs1 (stereo not drawn)	none (no result: SKKanGAS inh)
CN=C(Nc1ccc(Br)cc1)SC1CC(=O)N(c2ccc(OC)cc2)C1=O (stereo not drawn)	tim10-1 inh 41.0, TIM10 inh 44.5 | tim10-1 confirm inactive | tim10 confirm inactive

From PubChem BioAssay
